Hit rate of the full screen: of about 200,000 compounds, about 700 (0.35%) were called active. What follows is part of a selection rich in actives, with near analogues and random picks from the rest. Values without a mark were called inactive.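 Rule for the calls: active = inhibition above a set limit, the mean inhibition across all tested compounds plus 3 SD (cut at about 34% in these data); inactive = the rest.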

The term inhibition denotes the change of the read-out against control, counted positive when it falls.

The nature of this assay: blockers of IFN-gamma driven STAT1 reporter – cell-based, HTS, luciferase reporter, primary screen (AID 920).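 Note: 0% = IFN-gamma with DMSO and 100% = IFN-gamma with 300 µM nifuroxazide.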 Conditions: NIH 3T3 STAT1-luciferase reporter, luminescence, at 5.5 µM, hits give high values. A general note: Reporter assays use an easily measured gene product as a stand-in for the process of interest.
`CS(=O)(=O)N1CCC(C(=O)N2CCN(c3ccccc3)CC2)CC1`: the inhibition was 7.02%.

For the molecule `COc1ccc(OCc2cccc(C(=O)N3CCCC3)c2)cc1`, the inhibition is 17.5%. On to `c1ccc(C2CNCc3c2ccc2ccccc32)cc1` (stereo unspecified), for which the inhibition is 14.8%. With `Cn1cccc1-c1nc2ccccc2n1C`, the inhibition is -1.19%. With `COc1ccc2c(CC(=O)OCC(=O)Nc3ccccc3[N+](=O)[O-])coc2c1` the figure was 0.3%; with `CCCOC1CCCN(Cc2cn(C)nc2-c2ccccc2F)C1` (stereo unspecified), -4.18%; with `O=C(CSc1nc2ccc([N+](=O)[O-])cc2[nH]1)c1ccc(Cl)cc1`, -9.84%.

Take `Cc1ccc(CN(C)CC(=O)Nc2cccc([N+](=O)[O-])c2)o1`: the inhibition is 8.85%. The figure for `Cc1ccc(-c2cn3cc([N+](=O)[O-])ccc3n2)cc1` is -37.1%; for `C=CCn1c(C)cc(C2=NNC(=NCC)SC2)c1C` it is 94.7% (active). As to `Cc1ncoc1C(=O)NCCC(c1ccccc1)c1ccccc1`, the inhibition is -1.04%. In the case of `COc1ccc(-c2cn3ccsc3n2)cc1`, the inhibition was -38.6%. With `Cc1cccc(NS(=O)(=O)c2ccc(C)c(C(N)=O)c2)c1` the figure was 14%; with `COc1cc(C)c(Cl)cc1S(=O)(=O)n1ccnc1`, 7.39%. For the molecule `CCOC(=O)C1C(c2ccc(Cl)cc2)NC(=S)NC1(O)C(F)(F)F` (stereo unspecified), the inhibition is 10.5%. Consider `CCN(CC)S(=O)(=O)c1ccc(C)c(NC(=O)COc2ccc(Br)cc2Cl)c1`, for which the inhibition was 0.32%. With `COc1ccc(C(=O)Nc2ccc3c(c2)OCO3)cc1OC` the figure was -0.74%; with `Cc1cccc(NC(=O)c2ccc3ccccc3n2)n1`, -31.6%. As to `O=C(CN1C(=O)c2ccccc2S1(=O)=O)N1CCc2ccccc21`, the inhibition is 61.3% (active). In the case of `C/C(=N/OC(=O)c1cccc(C(F)(F)F)c1)c1cnccn1`, the inhibition was -6.55%. In the case of `Brc1ccc(-c2csc(N/N=C/c3ccc4c(c3)OCO4)n2)cc1`, the inhibition was -12.1%. Consider `CCNC(=S)NNC(=O)c1ccc2ncccc2c1`, for which the inhibition was -9.62%.

For the molecule `CCOc1ncccc1C(=O)OCc1cn2cc(Cl)ccc2n1`, the inhibition was -9.01%.

For the molecule `S=C(Nc1ccc2c(c1)OCO2)N1CCCC1`, the inhibition was -9.5%. For `O=C(O)c1cccc(NC(=S)N/N=C/c2c[nH]c3ccccc23)c1`, the inhibition was 58% (active). For the molecule `COc1ccc(N2CCN(C(=O)c3ccc4c(Cl)c5c(nc4c3)CCCC5)CC2)cc1`, the inhibition is 1.44%. As to `CCOc1ccc(NC(=O)CSc2ncnc3c2sc2ccccc23)cc1`, the inhibition was 1.83%.

Take `CCn1c(/C=N/NC(=O)c2ccc(OC)cc2)nc2ccccc21`: the inhibition was 1.5%. Take `O=C1c2ccccc2NC(c2ccccn2)N1NS(=O)(=O)c1ccccc1` (stereo unspecified): the inhibition was -5.92%. In the case of `CCc1ccc2oc(-c3ccc(N)cc3)nc2c1`, the inhibition is 34.5% (active). Turning to `COC(=O)C1=C(C)N(C(C)c2ccccc2)C(=O)/C1=C\c1ccco1` (stereo unspecified), the inhibition is 6.65%. With `O=C(Nc1cccc([N+](=O)[O-])c1)Nc1ccc(Cl)cn1` the figure was -18.6%. With `CCCCOc1ccc(C(=O)NCC(=O)OCC(=O)N2CCN(S(=O)(=O)c3ccc(C)cc3C)CC2)cc1` the figure was -1.91%. For `Cc1ccc(N(C(=O)Cc2cccs2)C2C=CS(=O)(=O)C2)cc1Cl` (stereo unspecified), the inhibition was 0.68%.

Take `CC(=O)c1ccc(-c2nnc(CCC(=O)N(C)Cc3cnc4ccccn34)o2)s1`: the inhibition was 0.17%. The figure for `Cc1cccc(OCCNC(=S)NC(=O)c2cccnc2)c1` is -6.17%. Consider `CC1c2nc3ccccc3n2C(CC(=O)NCCCN2CCOCC2)C(=O)N1Cc1ccccc1` (stereo unspecified), for which the inhibition is 6.33%. For the molecule `CCC(C)NC(=O)c1c(N)n(/N=C/c2cccs2)c2nc3ccccc3nc12` (stereo unspecified), the inhibition was 39.4% (active).

On to `CCCCn1c(O)c(N=NC(=O)Cn2c(C(F)(F)F)nc3ccccc32)c2ccccc21`, for which the inhibition is -1.73%. The figure for `O=c1oc2ccccc2cc1-c1cn(-c2ccccc2)c(=S)[nH]1` is 76.9% (active); for `Cc1cc(C2=NNC(=Nc3ccc(S(=O)(=O)N4CCOCC4)cc3)SC2)c(C)n1CC1CCCO1` (stereo unspecified) it is -1.28%. With `CCN(C(=O)c1ccc(Br)cc1)c1ccccc1` the figure was 12.3%; with `Cc1ccc2[nH]cc(CCNC(=O)c3ccc([N+](=O)[O-])cc3)c2c1`, -1.14%; with `Cc1ccc(N/C(N)=N/c2nc(C(F)(F)F)cc(C(F)(F)F)n2)cc1`, -12.9%. With `COc1ccc(-c2nc(-c3ccccc3)no2)c(OC)c1` the figure was 60.8% (active); with `CC(=O)c1cc(C#N)c(N2CCCCC2)nc1C`, 2.46%; with `Cc1ccc(C(C[N+](=O)[O-])c2c(C)cc3ccccn23)cc1` (stereo unspecified), 10.7%. Turning to `Cc1cc(C(=O)Cn2cnc3cc([N+](=O)[O-])ccc3c2=O)c(C)n1CC1CCCO1` (stereo unspecified), the inhibition is -2.94%. As to `O=C(CC(O)(C(F)(F)F)C(F)(F)F)Nc1ccc(Cl)c(Cl)c1`, the inhibition was 48.3% (active). Take `CC1CC(C)(C)NC(=S)N1CCC(=O)N1CCN(Cc2ccccc2)CC1` (stereo unspecified): the inhibition is -1.54%. As for `NC(=O)Nc1ccccc1C(=O)NCCc1ccccc1`, the inhibition is -28.8%. With `O=C(O)c1ccc(N/N=C/c2ccc3ncccc3c2)cc1`, the inhibition was 37.4% (active). The figure for `CCN(/N=C/c1ccccc1)c1cc(=O)n(C)c(=O)[nH]1` is 1.47%; for `Cc1nn(C)cc1C(=O)Nc1ccccc1Br` it is -7.01%. `CCc1ccc2c(c1)C(c1ccc([N+](=O)[O-])cc1)=NNC(c1ccccc1)=N2`: the inhibition was 5.38%. Take `Cc1ccc(NC(=O)CN(C)CC(=O)Nc2cccc(F)c2)cc1[N+](=O)[O-]`: the inhibition is 34.4% (active). With `CN(C)CCNC(CC(=O)Nc1ccc(Cl)c(Cl)c1)C(=O)O` (stereo unspecified) the figure was 0.9%; with `CC(C)/C=N/NC(=O)c1cc(Br)ccc1O`, 11.2%. Turning to `COc1ccc(C2CC(c3cccs3)=NN2c2nc(C)c(C(C)=O)s2)cc1OC` (stereo unspecified), the inhibition was 34.5% (active). For the molecule `CC(C)(C)c1ccc(Oc2ccc(N)cc2)cc1`, the inhibition was 64.1% (active). With `Cn1c(NC(=O)c2ccc3c(c2)OCO3)cc(=O)n(C)c1=O`, the inhibition is 0.99%. The figure for `CCNc1ccc(C(=O)OCC(=O)N2c3ccccc3NC(=O)C2(C)C)cc1[N+](=O)[O-]` is 4.43%; for `CC(=O)c1ccc(N2CCN(CC(=O)Nc3ccccc3N3CCOCC3)CC2)cc1` it is 15%; for `Clc1ccc2nc(CSc3ccccc3)cn2c1` it is 35.4% (active). For the molecule `CCOc1ccc2c(c1)C(c1ccc(C)cc1)=NNC(c1ccc(C)cc1)=N2`, the inhibition is -36.9%.

Take `COc1ccccc1CNC(=O)c1ccc(SC)cc1OC`: the inhibition is -9.83%.

As for `O=C(COC(=O)c1ccc(F)cc1)Nc1nc2ccc([N+](=O)[O-])cc2s1`, the inhibition is -0.42%.

For `COc1cc(SC)ccc1C(=O)Nc1nc(C)cs1`, the inhibition is 93.3% (active).

As to `O=C(Nc1ccccc1N1CCN(C(=O)c2ccccc2)CC1)c1ccc2c(c1)OCO2`, the inhibition is 2.21%. For `COc1ccc(C(=O)Nc2ccccc2C(=O)N/N=C/c2ccccc2OC)cc1`, the inhibition is 58.5% (active). As for `COc1cc2c(C(=O)N3CCN(C)CC3)c(CSc3ccccc3)n(C)c2cc1Br`, the inhibition is 10.4%. As for `Cc1ccc2[nH]c(C)c(CCNC(=O)NC3CCCCC3)c2c1`, the inhibition is 8.57%. Turning to `Cc1ccc(CN2C(=O)N/C(=C/c3cc(C)n(-c4ccccn4)c3C)C2=O)cc1`, the inhibition is -13.2%.

Take `CCNC(=O)COc1cc(C)c(Br)c(C)c1`: the inhibition was -0.94%. Take `Cc1noc(C)c1/C=N/Nc1ccc2ccccc2n1`: the inhibition was -64.7%. With `CCc1ccc(-c2nn(-c3ccccc3)cc2CSC(=N)N)cc1` the figure was -3.6%. With `O=c1c2ccccc2nc2n1C1(CCCCC1)Cc1ccccc1-2`, the inhibition is -5.21%. In the case of `NC(=O)C1CCN(Cc2nc3c(Br)cc(Br)cc3c(=O)[nH]2)CC1`, the inhibition is 3.52%. With `O=C(CSCc1ccccc1)N1CCc2ccccc21`, the inhibition was -41.3%.

In the case of `Cn1cccc1/C=C1\SC(=S)N(NC(=O)c2ccc(Cl)cc2)C1=O`, the inhibition was -4.58%. As to `Nc1ccc(Oc2ccc(Cl)cc2)cc1`, the inhibition was -14.9%. For the molecule `COc1cc2c(cc1O)[C@H](Cc1ccc(Oc3cc(C[C@@H]4NCCc5cc(OC)c(O)cc54)ccc3O)cc1)NCC2`, the inhibition is 5.62%. With `O=C(O)CCC(=O)Nc1nc2ccc([N+](=O)[O-])cc2s1` the figure was -0.97%; with `Clc1cccc(-c2nc(NCC3CCCO3)c3ccccc3n2)c1` (stereo unspecified), -0.29%; with `CN(c1ccc2nc3ccccc3c(=O)n2n1)C1CCCCC1`, 90.1% (active).

With `Cc1ccc(-n2c(SCC(=O)Nc3ncc(Cl)cc3Cl)nc3ccccc32)cc1`, the inhibition is 12.4%. For `O=C(CC1SC(=Nc2ccccc2F)N(CCN2CCOCC2)C1=O)Nc1ccc(F)cc1F` (stereo unspecified), the inhibition was 2.14%. As for `CCOc1c(Cl)cc(/C=N/O)cc1OC`, the inhibition was 5.54%. For the molecule `O=C(c1ccc(S(=O)(=O)c2ccccc2)cc1)N1CCCCCC1`, the inhibition was 14.2%. Regarding `NS(=O)(=O)c1ccc(N2C(=O)C3C4CC(C(Br)C4Br)C3C2=O)cc1` (stereo unspecified), the inhibition is 2.56%. With `Cc1noc(C)c1CCC(=O)O` the figure was 3.78%; with `C(=N\Nc1ccc2ccccc2n1)/c1ccc2c(c1)OCO2`, 68.7% (active); with `COc1cc(/C=N/NC(=O)c2ccccc2)ccc1OS(=O)(=O)c1ccccc1`, -17.2%.

With `COc1ccc(-c2noc(-c3ccc(C)cc3)n2)cc1`, the inhibition is -36.1%. Consider `CC(=O)N1N=C(c2ccccc2)OC1c1cccnc1` (stereo unspecified), for which the inhibition was -12.4%.

Take `CCc1cc2c(NC3CCCC3)ncnc2s1`: the inhibition is 22.1%.

The values are drawn from PubChem BioAssay AID920 (The Scripps Research Institute Molecular Screening Center, 2007).
